# Experimental data as given in ChEMBL document CHEMBL3988442, “University of Dundee, Small-Polar-MMV Screening Library” (2021).
# Biological target: AMP-activated protein kinase, AMPK (Homo sapiens) (UniProt P54646+O43741+P54619+Q9UGJ0+Q9Y478+Q13131+Q9UGI9)
# Test: AMP-dependent Kinase enzyme assay. An in vitro enzyme assay that detects ADP turnover that is directly proportional to AMPK activity. This uses naive AMPK that is activated during the assay with MK-8722
# Type: functional
# Parameters: scale not given: direction of the effect not stated beside the values
# Settings: 30 µM
row,SMILES,Percent Effect [%]
1,COC(=O)c1cccc(C(=O)N(CCC#N)CC(C)(C)C)c1,2.62
2,CC(CNC(=O)c1cnc[nH]1)Oc1ccccc1Br (centres undefined),10.3
3,O=C(c1cc(C2CC2)nc2onc(-c3ccccc3)c12)N1CCOCC1,4.72
4,COCC(=O)NCCc1nc2cc(-c3ccc(OC)cc3)ncn2n1,8.07
5,COc1ccccc1CN1CCC(c2nccc(C)n2)C1 (centres undefined),-3.97
6,COc1cccc(Cn2ncnc2CCC(C)N2CCN(C)CC2)c1 (centres undefined),-1.98
7,CN(C)S(=O)(=O)N1CCOC(c2cccc(-c3cncnc3)n2)C1 (centres undefined),9.99
8,Cc1noc(C)c1-c1n[nH]c2c1CN(S(=O)(=O)c1ccsc1)CC2,7.37
9,Cc1noc(C)c1-c1n[nH]c2c1CN(S(=O)(=O)c1cccs1)CC2,2.21
10,O=C(NCc1cccnc1N1CCCCC1)c1ccc2cc[nH]c2c1,1.26
11,Cc1ccc(N2CCCC(Nc3nn4cc(C)nc4s3)C2)nn1 (centres undefined),8.12
12,C[C@@H]1CN(c2ccc(Cl)cn2)C[C@@]1(O)C1CC1,5.94
13,CC(O)C1CCN(C(=O)CCOc2ccccc2F)CC1 (centres undefined),4.43
14,Cc1nn(C)c(Cl)c1C(=O)NCC1(C(N)=O)CCOCC1,-1.15
15,CCCc1nnc(N2CCC(C3CCN(C)CC3)CC2)o1,-1.66
16,Cc1ccc(N2CCCC(N(C)c3nn4cc(C)nc4s3)C2)nn1 (centres undefined),33
17,Cc1[nH]nc(CCC(=O)N2C[C@H]3CC[C@@H]2CN(C(=O)N(C)C)C3)c1C,0.209
18,Cc1nc2cc(C3CCOCC3)nn2c(NCC2COCCO2)c1C (centres undefined),1.07
19,CC(c1ccc(F)cc1F)N1CCN(CCC(=O)O)CC1 (centres undefined),8.21
20,Cc1cc(=O)n2nc(Oc3cc(Cl)cc(Cl)c3)sc2n1,-4.19

row,SMILES,Percent Effect [%]
1,CN(Cc1csc(-c2ccccc2)n1)Cc1ncccc1C(=O)O,5.39
2,CCc1nnc(CN2CC(n3cccn3)C2)o1,-3.56
3,CN(CCCc1cnn(C)c1)Cc1cc2n(n1)CCCN(C)C2,-6.92
4,COc1ccc(C2CN(c3ncccn3)CCN2C(C)=O)cc1 (centres undefined),21.2
5,O=C(C1CNCCN1C(=O)CCOc1ccccc1)N1CCCC1 (centres undefined),8.73
6,Cc1cc(CN2CCN(S(=O)(=O)c3c(C)c(Cl)cc(C)c3Cl)CC2)on1,-3.43
7,CN(Cc1cnccn1)c1cncc(Br)c1,3.25
8,Cc1ccc(CNc2ccn(CCC(N)=O)n2)c(Br)c1,1.48
9,CCC(CN1CCCC1)n1cncc1-c1cnn(-c2ccc(F)cc2)c1 (centres undefined),12.9
10,Cc1cc(C(=O)NC(C)Cc2cccc(Cl)c2)n(C)n1 (centres undefined),10.6
11,Cc1ccc(C2CSCCN2CCS(C)(=O)=O)cc1 (centres undefined),-3.45
12,COc1ccc([C@@H]2CN(C(=O)CCCc3cn[nH]c3)C[C@H]2N(C)C)cc1,2.77
13,O=S(=O)(NC1CCN(CC(F)(F)F)C1)c1cc(F)cc(F)c1 (centres undefined),4.84
14,O=C(NCC(F)(F)F)c1ccc(-n2cccn2)nn1,0.877
15,CC(C)(C)C(NC(=O)CCCS(C)(=O)=O)c1ccc(F)cc1F (centres undefined),7.18
16,Cc1cc(-c2cnc(N3CCSCC3)nc2C(C)C)on1,16
17,COc1ncnc(N)c1CNCCc1ccc(-n2cccn2)cc1,6.72
18,CSc1ccc(C(=O)C2CCCN(C(=O)CCn3cncn3)C2)cc1 (centres undefined),10.4
19,Fc1ccc(N2CCN(CCCc3cn[nH]c3)CC2)cc1,3.93
